“And” between values parts separate entries of the source, which are not always exact repeats. Equal entries are not always repeated. The source holds several records for some structures; these can differ, active in one and inactive in another. The source made the active and inactive calls. Rule for the calls: active = hit-call score of the fitted dose curve at least 0.9, where 1 is the maximum; inactive = score below 0.9.
read-out: Tumor necrosis factor (Homo sapiens) (UniProt P01375); assay: BSK_LPS_TNFa: BioMAP Diversity Plus: LPS Assay for Tumour Necrosis Factor alpha (TNFa) Biomarker Activity (AID 2283085); settings: primary human HUVEC with PBMC; actives raise or lower the signal
Protocol: BSK_LPS is a cell-based, multiplexed-readout assay that uses umbilical vein endothelium and peripheral blood mononuclear cells, a human vascular primary cell co-culture, with measurements taken at 24 hours after chemical dosing in a 96-well plate.BSK_LPS_TNFa is an assay component measured in the BSK_LPS assay. It measures TNF-a antibody related to regulation of gene expression using ELISA technology.Data from the assay component BSK_LPS_TNFa was analyzed into 1 assay endpoint. This assay endpoint, BSK_LPS_TNFa, was analyzed with bidirectional fitting relative to DMSO as the negative control and baseline of activity. Using a type of binding reporter, gain or loss-of-signal activity can be used to understand changes in the signaling as they relate to the gene TNF. Furthermore, this assay endpoint can be referred to as a primary readout, because this assay has produced multiple assay endpoints where this one serves a signaling function. To generalize the intended target to other relatable targets, this assay endpoint is annotated to the cytokine intended target family, where the subfamily is inflammatory factor.
The levels of cell surface (or secreted, indicated by the prefix "s") biomarker endpoints were measured by ELISA. Overt cytotoxicity to cells in confluent adherent cultures (all systems other than the BT system) was assessed by measuring total protein levels using sulforhodamine B (SRB) staining in parallel cultures at the time of biomarker measurements, indicated as SRB endpoints. For proliferation assays for adherent cell types, individual cell types are cultured at sub-confluence and relative cell numbers quantified by SRB staining at time points optimized for each system (48 h: 3C and CASM3C systems; 72 h: BT and HDF3CGF systems; 96 h: SAg system). SRB was performed by staining cells with 0.1% SRB after fixation with 10% TCA and reading wells at 560 nm.Viability and proliferation of PBMC (T cells) was quantified by Alamar Blue reduction for the SAg and BT systems. For PBMC viability (referred to as PBMC Cytotoxicity within the assay endpoint names), cells were plated (75,000/well in a 96-well plate) and then chemical samples added for 1 h before addition of activators, SEB and TSST-1 (20 ng/mL final concentration each). Cells were incubated for 90 h. Then, Alamar Blue (20 uL/well) (Invitrogen, Cat DAL1100) was added for 6 h, and the plates were read with a fluorescence microplate reader at 546/580 nm (excitation/emission). For PBMC proliferation, cells were plated and activated as above but incubated for only 16 h prior to addition of Alamar Blue. Plates were read after 6 h.

Chain of Tumor necrosis factor (Homo sapiens) (P01375 whole entry, looked up): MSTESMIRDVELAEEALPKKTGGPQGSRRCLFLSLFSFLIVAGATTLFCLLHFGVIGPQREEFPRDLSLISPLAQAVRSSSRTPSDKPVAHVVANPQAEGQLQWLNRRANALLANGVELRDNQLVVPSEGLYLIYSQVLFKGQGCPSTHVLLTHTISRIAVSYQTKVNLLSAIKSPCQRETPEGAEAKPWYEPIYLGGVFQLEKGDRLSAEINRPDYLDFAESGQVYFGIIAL

| Compound | AC50 | outcome |
| --- | --- | --- |
| OCC(F)(F)C(F)(F)C(F)(F)C(F)(F)C(F)(F)C(F)(F)C(F)(F)C(F)(F)CO | 0.399 µM (active) | inactive |
| O=C(Cl)C(F)(F)C(F)(F)C(F)(F)C(F)(F)C(F)(F)C(F)(F)C(F)(F)F | – | inactive |
| OCC(F)(F)C(F)(F)C(F)(F)CO | – | inactive |
| CCN(CC)c1ccc(N=Nc2ccccc2)cc1 | – | inactive |
| CCOC(=O)CC(=O)C(F)(F)C(F)(F)F | – | inactive |
| O=C=Nc1cccc2c(N=C=O)cccc12 | – | inactive |
| CNS(=O)(=O)C(F)(F)C(F)(F)C(F)(F)C(F)(F)C(F)(F)C(F)(F)C(F)(F)C(F)(F)F | – | inactive |
| OCC(O)CC(F)(F)C(F)(F)C(F)(F)C(F)(F)C(F)(F)C(F)(F)C(F)(F)C(F)(F)F (stereo not given) | – | inactive |
| NCC(F)(F)C(F)(F)C(F)(F)C(F)(F)C(F)(F)C(F)(F)F | – | inactive |
| FC(F)(F)C(F)(F)C(F)(F)C(F)(F)C(F)(F)C(F)(F)C(F)(F)CCI | – | inactive |
| NC(=O)C(F)(F)C(F)(F)C(F)(F)C(F)F | – | inactive |
| C=CC(=O)OCCC(F)(F)C(F)(F)C(F)(F)C(F)(F)F | – | inactive |
| OCCCC(F)(F)C(F)(F)C(F)(F)C(F)(F)C(F)(F)C(F)(F)C(F)(F)C(F)(F)F | 29.7 µM (active) and 19.9 µM (active) | – |
| O=C(O)CCC(F)(F)C(F)(F)C(F)(F)C(F)(F)C(F)(F)C(F)(F)C(F)(F)F | – | inactive |
| CCN(CC)c1ccc(C=O)cc1 | – | inactive |
| FC(F)(F)C(F)(F)C(F)(F)C(F)(F)C(F)(F)C(F)(F)CC[Si](Cl)(Cl)Cl | – | inactive |
| OCCCCC(F)(F)C(F)(F)C(F)(F)C(F)(F)F | – | inactive |
| OC(O)C(F)(F)C(F)(F)F | – | inactive |
| CC1=CC2C3C=CC(C3)C2C1C (stereo not given) | 31.3 µM (active) | – |

| Compound | AC50 | outcome |
| --- | --- | --- |
| CCN=C1C=CC(=C(c2ccc(N(CC)CC)cc2)c2ccc(N(CC)CC)cc2)c2ccccc21 | 501 nM (active) and 519 nM (active) | – |
| C[C@]12CC[C@H]3C(=CCc4cc(O)ccc43)[C@@H]1CCC2=O | – | inactive |
| O=C(O)C(F)(F)OC(F)(F)C(F)(F)OC(F)(F)C(F)(F)OC(F)(F)F | – | inactive |
| O=S(=O)(O)CCC(F)(F)C(F)(F)C(F)(F)C(F)(F)C(F)(F)C(F)(F)C(F)(F)C(F)(F)F | 47.1 µM (active) | inactive |
| O=C1c2c(O)ccc(Nc3ccc(CCO)cc3)c2C(=O)c2c([N+](=O)[O-])ccc(O)c21 | – | inactive |
| Brc1nc2ccccc2s1 | – | inactive |
| C=C(C)C(=O)OCC(F)(F)C(F)(F)C(F)(F)C(F)F | – | inactive |
| O=C(F)C1(F)C(F)(F)C(F)(F)C(F)(F)C(F)(F)C1(F)F | – | inactive |
| CCOC(C=C(C)CCC=C(C)C)OCC | – | inactive |
| NC(=O)C(F)(F)C(F)(F)C(F)(F)F | – | inactive |
| O=C(O)C(F)(F)C(F)(F)C(F)(F)OC(F)(C(F)(F)F)C(F)(F)F | – | inactive |
| C=CC(=O)OCC(F)(F)C(F)(F)C(F)(F)COC(=O)C=C | 14.9 µM (active) and 15.7 µM (active) | – |
| O=S(=O)(OCC(F)(F)F)C(F)(F)C(F)(F)C(F)(F)C(F)(F)F | 43.7 µM (active) and 16.3 µM (active) | – |
| Cc1ccc(S(=O)(=O)C(I)I)cc1 | – | inactive |
| O=S(=O)(O)CCC(F)(F)C(F)(F)C(F)(F)C(F)(F)F | – | inactive |
| O=C(Cl)C(F)(F)C(F)(F)C(F)(F)C(F)(F)C(F)(F)C(F)(F)F | – | inactive |
| O=C(c1ccccc1)c1ccc(O)cc1O | – | inactive |
| COC(F)(C(F)F)C(F)(F)F (stereo not given) | – | inactive |
| O=C(O)C(F)(F)C(F)(F)C(F)(F)OC(F)(F)F | – | inactive |
